# pAkt inh: HTS Assay for Inhibitors of Akt Phophorylation: Primary Screen | activity change, % for hits at 50 µM | 360,000 compounds, 0.32% hits | AID 651550, 2012 | Neuro2A IGF-stimulated pAkt S473 HTRF, 20 min; active compounds read low; in the data active = activity change below about -80%; inconclusive = mostly about -51% to -80%; also: % is scaled to controls: 0 for no effect and ±100 for the full control effect
#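 Neuro2A cells in DMEM with 0.5% FBS, overnight at 37 deg C, given compound at single 50 µM final, then IGF (6 nM final) for 20 min at 37 deg C. Lysed; phospho-Akt Ser473 by HTRF after 24 h, 665/615 ratio.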
# Vif-A3F inh: qHTS for Inhibitors of Vif-A3F Interactions: qHTS; HeLa A3F-eYFP + Vif (tagged APOBEC3F with the HIV-1 protein that degrades it), YFP fluorescence increase; AID 602313, 2012; Potency, µM (top dose mostly 46.1 µM), inactives show at the top dose activity, negative = active; 390,000 compounds, 0.2% hits; also: potency is read from the fitted curve at half-maximal effect; % of control where 0% means no effect; nearly all actives have a fitted effect of over 65% in size
#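 HeLa cells stably expressing Vif plus C-terminally eYFP-tagged A3F were seeded, incubated overnight at 37 deg C, dosed with compound, incubated overnight again at 37 deg C. Yellow fluorescence (Ex 488/Em 500-530) reported blocked Vif-mediated A3F-eYFP degradation.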
# ASM inhibitor: Inhibitors of Secretory Acid Sphingomyelinase (S-ASM): qHTS. Sphingomyelin phosphodiesterase (Homo sapiens), P17405. placental ASM, HMU-PC fluorogenic substrate, 60 min. Potency, µM (doses to about 57.5 µM), for inactives: at the top dose activity change, negative = inhibition, usual class: inhibitors. 340,000 compounds, 0.006% hits. AID 504937, 2011; also: potency is read from the fitted curve at half-maximal effect
#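 Steps: dispense placental human ASM, pin compound, wait 10 min at room temperature, add HMU-PC0 substrate at 9 uM final, incubate 60 min at 37 °C, add stop solution raising pH to 10, read fluorescence.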
# PTAP TSG101 blk: qHTS Assay for Iinhibitors of HIV-1 Budding by Blocking the Interaction of PTAP/TSG101; 340,000 tested, under 10 active; Potency, µM (top dose mostly 115 µM), for inactives: at the top dose activity change, negative = inhibition, most hits filed as inhibitors; Fluorescence polarization, FITC-PTAP peptide / Tsg101 binding; active = well fitted inhibition curve with a large enough effect in the main read-out, with a control signal flat, not every such curve was filed as active; inconclusive = small, poorly fitted or top-dose-only effect, or effect the other way, or a change in a side signal; inactive = no such curve, though single readings can be large or run the other way; also: potency is read from the fitted curve at half-maximal effect; % of control where 0% means no effect
# Target sequence (Q99816 whole entry, looked up): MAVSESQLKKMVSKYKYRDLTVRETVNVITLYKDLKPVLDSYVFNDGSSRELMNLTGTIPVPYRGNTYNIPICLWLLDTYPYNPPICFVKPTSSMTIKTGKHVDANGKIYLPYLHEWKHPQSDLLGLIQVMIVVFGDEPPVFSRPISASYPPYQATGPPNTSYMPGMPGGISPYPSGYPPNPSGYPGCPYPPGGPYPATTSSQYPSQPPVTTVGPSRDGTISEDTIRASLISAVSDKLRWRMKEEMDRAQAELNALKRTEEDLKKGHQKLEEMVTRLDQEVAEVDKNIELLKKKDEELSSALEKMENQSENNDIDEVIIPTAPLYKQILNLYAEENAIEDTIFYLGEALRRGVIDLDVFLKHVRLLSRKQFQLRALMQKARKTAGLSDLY
#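 Compounds were pin-transferred onto Tsg101 binding domain (10 uM final) in HEPES pH 7.5 buffer, then FITC-PTAP peptide was added at 50 nM final. After 20 min at RT, polarization reported peptide displacement across a qHTS concentration series.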
# ALOX12 inh: Primary qHTS assay for inhibitors of human arachidonate 12S-lipoxygenase (ALOX12): Round 2; Polyunsaturated fatty acid lipoxygenase ALOX12 (Homo sapiens), P18054; purified 12hLO, xylenol orange hydroperoxide absorbance; Potency, µM (top dose mostly 108 µM), inactives show top-dose activity change, negative = inhibition, most hits filed as inhibitors; 580,000 compounds, 1.1% hits; AID 1671190, 2021; also: potency is read from the fitted curve at half-maximal effect; % is scaled to controls: 0 for no effect and ±100 for the full control effect
#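 Purified human 12hLO at 150 nM in 25 mM Hepes, 0.01% Triton X-100, pH 7.0, preincubated 15 min at room temperature with compound. Reaction started with 40 uM arachidonic acid, 30 min at room temperature. Hydroperoxide measured by Fe-xylenol orange, 573/405 nm absorbance ratio.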
# Vif-A3G inh: qHTS for Inhibitors of Vif-A3G Interactions: qHTS | DNA dC->dU-editing enzyme APOBEC-3G (Homo sapiens), Q9HC16 | HeLa A3G-eYFP + Vif (tagged APOBEC3G with the HIV-1 protein that degrades it), YFP fluorescence, overnight | Potency, µM (doses to about 46.1 µM), inactives show at the highest dose activity, negative = active, actives largely listed as inhibitors | 410,000 compounds, 0.076% hits; also: potency is read from the fitted curve at half-maximal effect; % is scaled to controls: 0 for no effect and ±100 for the full control effect; nearly all actives have a fitted effect of over 60% in size
# Target sequence (Q9HC16 whole entry, looked up): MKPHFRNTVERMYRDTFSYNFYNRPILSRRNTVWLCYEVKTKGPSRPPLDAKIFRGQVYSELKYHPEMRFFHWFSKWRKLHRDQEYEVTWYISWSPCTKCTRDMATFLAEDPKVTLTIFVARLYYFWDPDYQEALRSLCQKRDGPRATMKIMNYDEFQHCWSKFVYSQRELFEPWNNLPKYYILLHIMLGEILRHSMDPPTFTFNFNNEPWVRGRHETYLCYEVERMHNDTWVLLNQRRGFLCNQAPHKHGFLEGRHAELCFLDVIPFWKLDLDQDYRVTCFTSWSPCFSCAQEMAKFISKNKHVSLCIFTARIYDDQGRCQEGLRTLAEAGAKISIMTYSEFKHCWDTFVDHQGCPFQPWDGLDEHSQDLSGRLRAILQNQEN
#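 Read-out is eYFP fluorescence (Ex 488/Em 500-530) from Vif-expressing HeLa A3G-eYFP cells; more signal means A3G escaped Vif-mediated degradation. Cells plated overnight, compound pinned in, incubated overnight at 37 deg C.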
# Starred values were filed as active, the others as inactive; i = inactive; u = inconclusive; x = not tested or not shown; ! = repeats disagree; [ ] = remark or other dose. Rows were chosen to be rich in hits. Some 1.4% of all compounds tested hit in one or more screens of this group. Unless noted, calls follow the shape of the dose curve; as a rule, active = well fitted curve in the direction sought with a large enough effect; inconclusive = small, poorly fitted or top-dose-only effect, or another doubt; inactive = no such curve, though single readings can be large; an effect the other way counts as inactive or inconclusive.
SMILES,pAkt inh,Vif-A3F inh,ASM inhibitor,PTAP TSG101 blk,ALOX12 inh,Vif-A3G inh
COc1cccc(NC(=O)CSC2=C(C#N)C(c3ccco3)C3=C(CCCC3=O)N2)c1 (stereo not drawn),i,-15%,15%,-5%,-14%,u
COc1nn(CC(=O)N2N=C(C)CC2(O)C(F)F)cc1[N+](=O)[O-] (stereo not drawn),-90%*,5%,6%,1%,1%,-2%
Cc1ccccc1-c1cn[nH]c1C1CCN(C(=O)c2cnn3ccccc23)CC1,x,x,x,x,-6%,x
O=C(c1cccc(Cl)c1)N1CCC2(C1)NC(=O)N(Cc1ccc(Cl)cc1)C2=O (stereo not drawn),x,x,x,x,40µM*,x
Cc1ccc(-c2cn3nc(-c4ccccc4)c(-c4ccccc4)nc3n2)cc1,i,4.5µM*,264%,u,u,-18%
O=C(Nc1cccc2nsnc12)c1ccc(-c2ccc(Br)cc2)o1,i,-4%,50%,3%,35µM*,-12%
CCOC(=O)c1nc2ccccc2nc1NCCc1ccccc1,x,x,x,x,-29%,x
O=C(NN1C(=O)c2cc(Br)ccc2NC1c1cc(Br)cc(Br)c1O)c1ccncc1 (stereo not drawn),i,1%,-5%,-1%,50µM*,-1%
Cn1cnc2c1c(=O)n(CC(=O)NC1CC1)c(=O)n2C,x,x,x,x,-5%,x
COc1cccc(C(=O)OC(C)CN2CCCC2)c1 (stereo not drawn),i,0%,1%,0%,0%,-1%
CN(C)C(=O)c1ccc(-c2cc(-n3ccnc3)ncn2)cc1,x,x,x,x,25µM*,x
CCC(=O)C(=O)N1CCC2(CCCN(Cc3ccc(C(C)C)cc3)C2=O)C1 (stereo not drawn),x,x,x,x,-12%,x
O=C(N/N=C/c1cccnc1)c1ccc([N+](=O)[O-])cc1Cl,-83%*,-5%,-1%,0%,-20%,-1%
NC(=O)C1CCN(C(=O)CCc2ncc(-c3ccc(F)cc3)o2)CC1,x,x,x,x,28%,x
COc1ccc(S[C@]2(C(=O)NCC(F)(F)F)CC(=O)N[C@@H]2c2ccc(OC)cc2)cc1,x,x,x,x,32µM*,x
CCOC(=O)c1nc2ccccc2nc1NCc1ccc2c(c1)OCO2,x,x,x,x,4%,x
COc1ccc(/C=c2\s/c(=C/C(=O)c3ccc(C)cc3)[nH]c2=O)c(OC)c1,i,25µM*,-12%,u,-9%,u
CCCCCCOc1ccc(/C=C/C(=O)c2ccc(OC)c(CSCC(=O)O)c2)cc1,x,x,x,x,-21%,x
O=C(CCN1CCN(CCO)CC1)Nc1ccc(C2CCCC2)cc1,i,-2%,-2%,-1%,45µM*,3%
COc1ccc(/C(C)=N/NC(=S)NCCc2ccccc2)cc1,i,u,-10%,-4%,0%,0%
CCOC(=O)c1cc(-c2ccccc2)nn1Cc1cc(CC)no1,i,5%,-7%,2%,-119%,-8%
CCNC(=O)C1CCN(S(=O)(=O)c2c(C)nn(CC(=O)N3CCc4ccccc43)c2C)CC1,x,x,x,x,-4%,x
COc1ccc(OC)c(NC(=O)Cn2c(N3CCc4ccccc4C3)nc(C)cc2=O)c1,x,x,x,x,-13%,x
COc1ccccc1C1NC(=S)NC2=C1CCc1ccccc12 (stereo not drawn),x,x,x,x,28µM*,x
CCCN(CC(=O)NC(=O)NC1CCCC1)Cc1ccc(C#N)cc1,x,x,x,x,7%,x
SMILES,pAkt inh,Vif-A3F inh,ASM inhibitor,PTAP TSG101 blk,ALOX12 inh,Vif-A3G inh
Cc1nc(SCc2noc(-c3ccccc3O)n2)n(C2CC2)c1C,x,x,x,x,-43%,x
O=C(OCC12CC3CC(CC(C3)C1)C2)c1ccc(NCc2cc(O)ccc2O)cc1,i,22µM*,-19%,0%,16µM*,-15%
Nc1ccc2nc3c(=O)n(C4CCCCC4)c(=O)[nH]c3nc2c1,i,13µM*,-8%,u,-14%,u
Cc1ccc(C2NC(=O)NC3=C2CCc2ccccc23)cc1 (stereo not drawn),i,-2%,30%,-8%,u,-5%
S=C(Nc1ccc(Oc2ccccc2)cc1)NC1CCCCC1,i,-1%,-2%,-1%,u,2%
O=C1c2ccccc2NC(c2ccc(-c3cccc(F)c3)o2)N1O (stereo not drawn),x,-7%,-1%,-1%,35µM*,-7%
CCOC(=O)C1Nc2ccc(C)cc2C2C=CCC12 (stereo not drawn),i,0%,3%,-9%,32µM*,-2%
Cc1ccc(-c2csc(CCn3nc(C)c4c(C(F)(F)F)cc(=O)[nH]c43)n2)cc1,x,x,x,x,10µM*,x
O=C(NC(=S)NCC1CCCO1)c1ccc(Cl)cc1 (stereo not drawn),i,-7%,1%,0%,40µM*,1%
CCN=C(N/N=C/c1ccc([N+](=O)[O-])cc1)SC,i,-3%,1%,-5%,32µM*,1%
CC(=O)Oc1ccccc1/C=C/c1nc2ccccc2c(=O)o1,i,3%,3%,0%,u,0%
COc1ccc(C2C(C(C)=O)=C(O)C(=O)N2CCO)c(OC)c1 (stereo not drawn),i,2%,3%,-3%,u,0%
CN1CCN(c2ncncc2-c2ccccc2Cl)CC1,x,x,x,x,40µM*,x
CCCCCCCn1c(Br)nc2c1c(=O)n(C)c(=O)n2C,x,x,x,x,-2%,x
CN1C[C@@H](NC(=O)CC(C)(C)CC(=O)O)C[C@H]1c1nc(-c2ccccc2)no1,x,x,x,x,126µM*,x
COc1cc(CN(CC2CCCO2)C(=O)COc2ccc(Br)cc2)cc(OC)c1OC (stereo not drawn),x,x,x,x,9%,x
Cc1ccc(Cn2nnc(C(=O)Nc3cccc(C)c3C)c2N)cc1,-109%*,8%,-2%,2%,0%,-1%
CN(c1ccc(F)cc1)S(=O)(=O)c1ccc(Cl)c(C(=O)NCC(c2ccco2)N2CCCCC2)c1 (stereo not drawn),i,7%,-2%,-4%,0.79µM*,0%
CCCCn1c(NCCC)nc2c1c(=O)[nH]c(=O)n2C,i,0%,-1%,-8%,14%,2%
Oc1cccnc1SCc1ccccc1,i,2%,1%,1%,6.3µM*,-1%
NC(=S)N/N=C1\c2ccccc2-c2c(C(=O)O)cccc21,i,6%,1%,2%,32µM*,1%
O=C(CSc1nnc(-c2cccs2)n1-c1ccccc1)Nc1ccccc1,-92%*,15%,0%,1%,414%,0%
O=C(NCC1CCCCN1)c1cc(OCC(F)(F)F)ccc1OCC(F)(F)F (stereo not drawn),i,9%,2%,2%,1.5µM*!,-7%
COc1ccc(C(=O)NCc2cccc(C)c2)cc1,x,x,x,x,-2%,x
COC(=O)C(C)Oc1ccc2c(C)c(-c3ccc(OC)cc3)c(=O)oc2c1 (stereo not drawn),x,x,x,x,8%,x
c1cc(CNc2ccc3c(c2)OCO3)ccn1,i,-7%,16%,-25%,-20%,1%

# From PubChem
